Structures are written as SMILES. Results filed as inconclusive are left out. A call without a number means that no potency is given here. Activity calls are given as the source filed them. The call rests on the fitted dose curve; in most records, active means well fitted curve in the direction sought with a large enough effect; inconclusive means small, poorly fitted or top-dose-only effect, or another doubt; inactive means no such curve, though single readings can be large; an effect the other way counts as inactive or inconclusive.

Test [1] has as its target Aldehyde dehydrogenase, mitochondrial (Homo sapiens) (UniProt P05091). As to the kind of experiment: qHTS for Inhibitors of the Aldehyde Dehydrogenase Family (ALDH2) Primary screen (AID 2061308; further: nearly all actives have a fitted effect of over 55% in size). (In general: Quantitative high-throughput screening tests each substance at several concentrations.)
The target in test [2] is Retinaldehyde dehydrogenase 3 (Homo sapiens) (UniProt P47895). Description: qHTS for Inhibitors of the Aldehyde Dehydrogenase Family (ALDH1A3) Primary screen (AID 2061315).

As to `O=C(Nc1ccc(Cl)c(Cl)c1)Nc1nnc(-c2cccnc2)s1`, the Potency result in test [1] and in test [2] was “inactive” in each case.
Turning to `Cc1cc2c(s1)c1cnn(Cc3cccc([N+](=O)[O-])c3)c(=O)c1n2C`, the Potency entry in test [1] and in test [2] was “inactive” each time.
As to `FC(F)(F)c1ccc(CNc2nc(-c3ccccc3C(F)(F)F)nc3ccccc23)cc1`, the Potency result in test [1] and in test [2] was “inactive” throughout.
With `COc1ccc([C@H]2[C@H](c3ccccc3)C(=O)N2Cc2ccccc2)cc1COc1ccc(NC(C)=O)cc1`, the Potency entry in test [1] and in test [2] was “inactive” each time.
For `CC(=O)c1ccc(N2CCN(S(=O)(=O)c3ccc4c(c3)CCCC(=O)N4)CC2)cc1`, the Potency entry in test [1] and in test [2] was “inactive” in each case.
As to `Cc1cnc(-c2ccccc2CO)nc1NCc1ccc(-c2cccnc2)cc1`, the Potency result in test [1] and in test [2] was “inactive” throughout.
As to `O=C(Nc1ncc(Cc2ccc(C(F)(F)F)cc2)s1)c1ccco1`, the Potency entry in test [1] and in test [2] was “inactive” throughout.
In the case of `O=S(=O)(Nc1ccc(S(=O)(=O)Nc2nccs2)cc1)c1ccc2ccccc2c1`, the Potency entry in test [1] and in test [2] was “inactive” each time.
Consider `CCCn1c(C)nc2c(NCc3ccccc3)nc(C)nc21`, for which the Potency entry in test [1] and in test [2] was “inactive” in each case.
Turning to `O=C(OCC#CCSc1nnc(-c2ccc3ccccc3c2)o1)c1ccccc1`, the Potency entry in test [1] and in test [2] was “inactive” throughout.
In the case of `Cc1sc(NC(=O)Cc2ccc3c(c2)OCO3)nc1-c1ccc2c(c1)CCN2C(=O)c1ccccc1C(F)(F)F`, the Potency entry in test [1] and in test [2] was “inactive” in each case.
In the case of `Cc1ccc(-c2cnn(CC(=O)N(C)C(C)c3ccco3)c(=O)c2)cc1` (stereo not given), the Potency result in test [1] and in test [2] was “inactive” throughout.
As to `O=S1(=O)N=C(Oc2ccc(-c3ccccc3)cc2)c2ccccc21`, the Potency result in test [1] and in test [2] was “inactive” in each case.
Take `COc1ccc(NC(=O)c2cnn3c(C)cc(C)nc23)cc1Cl`: the Potency entry in test [1] and in test [2] was “inactive” each time.
As for `Cc1ccc(S(=O)(=O)Nc2cc(F)c(F)cc2C(=O)Nc2nc(-c3ccccc3)cs2)cc1`, the Potency entry in test [1] and in test [2] was “inactive” throughout.
Consider `Cc1cc(C)nc(NC(=S)N2CCN(c3nccc4occc34)CC2)c1`, for which the Potency result in test [1] and in test [2] was “inactive” in each case.
Turning to `Cc1ccnc(NC(=S)Nc2cccc(C(F)(F)F)c2)c1`, the Potency entry in test [1] and in test [2] was “inactive” in each case.
On to `NC(=O)c1ccccc1-c1noc(-c2ccccc2F)n1`, for which the Potency entry in test [1] and in test [2] was “inactive” in each case.
Regarding `CCOc1ccc(CCNC(=O)c2cc3ccccc3o2)cc1OCC`, the Potency result in test [1] and in test [2] was “inactive” in each case.
Consider `O=C(Nc1ccc(S(=O)(=O)Nc2nccs2)cc1)C1CC(OCc2ccccc2)C1` (stereo not given), for which the Potency entry in test [1] and in test [2] was “inactive” each time.
With `COc1cc(F)c(S(=O)(=O)N2CCN(S(=O)(=O)c3cccc(NC(C)=O)c3)CC2)c(F)c1`, the Potency result in test [1] and in test [2] was “inactive” throughout.
For the molecule `Cc1cc(C(=O)Nc2ccc(NC(=O)Cc3ccc(Cl)c(Cl)c3)cc2)no1`, the Potency result in test [1] and in test [2] was “inactive” each time.
Turning to `Oc1cccc2cc(-c3ccncc3)cnc12`, the Potency result in test [1] and in test [2] was “inactive” throughout.
For `CCN(CC)CCCn1c(-c2ccccc2)nc2c(N3CCOCC3)nc(C)nc21`, the Potency result in test [1] and in test [2] was “inactive” throughout.
Turning to `O=[S+]([O-])(Nc1cnc2ccccc2c1)c1ccc(NCc2ccc(Cl)cc2O)cc1`, the Potency entry in test [1] and in test [2] was “inactive” throughout.
Take `C=C1C(=O)O[C@H]2/C=C(/C)[C@@H](OC(C)=O)C/C=C(\C)C[C@@H](OC(=O)/C(=C/C)COC(=O)/C(=C/C)CO)[C@@H]12`: the Potency result in test [1] and in test [2] was “inactive” in each case.
As for `O=C(Nc1ccc(F)c(F)c1)Nc1nnc(-c2ccncc2)s1`, the Potency result in test [1] and in test [2] was “inactive” in each case.
Consider `Cc1c(P(=S)(c2ccccc2)c2ccccc2)c2ccccc2n1C(=O)NCc1ccccc1`, for which the Potency entry in test [1] and in test [2] was “inactive” in each case.
Take `O=C1c2ccccc2C(=O)N1c1ccc(Cl)cc1`: the Potency result in test [1] and in test [2] was “inactive” throughout.
Take `O=C1OC(c2ccccc2)(c2ccccc2)N2CCN(C(=O)NCc3ccc(F)cc3)CC12` (stereo not given): the Potency entry in test [1] and in test [2] was “inactive” throughout.

For the origin of these results see PubChem BioAssay (NCATS).
